Experimental findings from PubChem BioAssay (Tox21) are described below.

The structures appear in SMILES notation. Records with an inconclusive call do not appear. Entries that show only a call come without a potency. Activity calls are given as the source filed them. The call rests on the fitted dose curve.

A short description of the assay: p53 small molecule agonists, cell-based qHTS assay with human liver microsomes: qHTS cell viability counter screen (AID 1963579). Further: nearly all actives have a fitted effect of over 45% in size. In outline:
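After the 460/530 nm beta-lactamase read, CellTiter-Glo was added to the same wells and luminescence measured after 30 min at room temperature, giving viability of p53RE-bla cells treated 16 h with compounds plus microsomes and NADPH.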

As to `CCCCCCCCCC(=O)OCC`, the Potency entry was “inactive”. Consider `Cc1cc(N)c2cc(NC(=O)Nc3ccc4nc(C)cc(N)c4c3)ccc2n1`, for which the Potency entry was “inactive”.

Turning to `C[N+](C)(C)CCCCCCCCCC[N+](C)(C)C`, the Potency entry is “inactive”. Regarding `CC1(C)S[C@@H]2[C@H](NC(=O)C(c3ccccc3)S(=O)(=O)O)C(=O)N2[C@H]1C(=O)O` (stereo partly drawn), the Potency result is “inactive”.

In the case of `NC(=O)c1ccncc1`, the Potency entry was “inactive”. In the case of `COc1ccc(/C(C)=C/C(=O)O)c(OC)c1`, the Potency entry is “inactive”. For the compound `N#Cc1ccc(C(=O)O)cc1`, the Potency result was “inactive”. As for `CCCCOC(=O)C(C)CC` (stereo not drawn), the entry is “inactive”.

As to `NS(=O)(=O)c1ccc(Cl)c(S(N)(=O)=O)c1`, the Potency result is “inactive”. As for `CCOC(=O)Cc1cccc2ccccc12`, the entry is “inactive”. For `CCCCCCCCCC(=O)N(C)C`, the Potency entry was “inactive”.

As for `O=C(CCCCC(=O)Nc1c(I)cc(I)c(C(=O)O)c1I)Nc1c(I)cc(I)c(C(=O)O)c1I`, the Potency result is “inactive”. The entry for `CC1=CP(=O)(c2ccccc2)CC1` (stereo not drawn) is “inactive”; for `COC[C@H](c1ccc(C(F)(F)F)cc1)N1CCN(C2(C)CCN(C(=O)c3c(C)ncnc3C)CC2)C[C@H]1C` it is “inactive”. `CCOC(=O)COc1cc(-n2ncc(C(F)(F)F)c(C)c2=O)c(F)cc1Cl`: the Potency result is “inactive”. Take `CC(CC(=O)O)CC(C)(C)C` (stereo not drawn): the Potency entry is “inactive”.

In the case of `CC1CCC(C(C)CS)CC1S` (stereo not drawn), the Potency result was “inactive”. In the case of `Cc1cc(CC(=O)O)c(C)n1-c1ccc(Cl)cc1`, the Potency entry is “inactive”. Take `OCCN(CCO)c1cccc(Cl)c1`: the Potency entry is “inactive”.

As for `CCOc1cccc(N)c1`, the Potency result was “inactive”.

For the compound `C=CC(=O)OCC1CCCO1` (stereo not drawn), the Potency result is “inactive”.

For `CCOC(=O)CCc1ccccc1`, the Potency entry is “inactive”. Regarding `CCCCCCC`, the Potency result was “inactive”. Regarding `c1cc2c3c(c1)ccc1cccc(c13)C2`, the Potency entry was “inactive”.

As for `Nc1ccc(C(=O)Oc2ccccc2)c(O)c1`, the Potency entry is “inactive”. As for `CCc1cccc(C)c1N(C(=O)CS(=O)(=O)O)C(C)COC` (stereo not drawn), the entry is “inactive”. As for `Cc1cc(N)c(S(=O)(=O)O)cc1Cl`, the entry is “inactive”; as for `COc1ccc(NS(=O)(=O)c2ccc(N)cc2)nn1`, “inactive”; as for `Nc1c(Cl)cc(Cl)cc1Cl`, “inactive”. The entry for `Nc1cc(C(=O)O)ccc1Cl` is “inactive”; for `CCN(CC)C(=O)Nc1ccc(OCC(O)CNC(C)(C)C)c(C(C)=O)c1` (stereo not drawn) it is “inactive”; for `C1CCN(CN2CCCCC2)CC1` it is “inactive”. Consider `CC(=O)Nc1ccc(OCC(O)CNC(C)C)cc1` (stereo not drawn), for which the Potency entry is “inactive”. Take `CCCSS/C(CCO)=C(\C)N(C=O)Cc1cnc(C)nc1N`: the Potency result is “inactive”.

Take `CCOC(=O)N1CCC(n2c(=O)[nH]c3cc(Cl)ccc32)CC1`: the Potency entry was “inactive”. In the case of `Cc1ccc(O)cn1`, the Potency entry was “inactive”. On to `Clc1cc(Cl)c(Cl)nc1Cl`, for which the Potency entry was “inactive”. Turning to `Cc1c(C)c2c(c(C)c1OC(=O)CCC(=O)OCCO)CC[C@@](C)(CCC[C@H](C)CCC[C@H](C)CCCC(C)C)O2`, the Potency result was “inactive”.
